# Measurements: the supplement of paper PMC12645437, “Orthogonal IMiD-Degron Pairs Induce Selective Protein Degradation in Cells” (ACS Chemical Biology, 2025)
# The full ranking holds about 8,300 sequences; the median of “log2 fold change of degron read counts, EGFP-low vs EGFP+ sorted cells (limma voom), compound-induced degradation” is about -1.1, and the highest 2% start at about 3.2. The list comes from a sample in which the highest values are over-represented; it also holds similar and randomly drawn sequences.
# B1: 46F_47T_49P_50I_52G_53H_54Q_55F_67L_, Q9UKT9 (peptide)
# chain: FTCPICGHQFTQKGNLLRHIKL
# B2: 46F_47L_49D_50Q_52G_53A_54S_55F_67L_, Q9UKT9 (peptide)
# chain: FLCDQCGASFTQKGNLLRHIKL
# B3: 46F_47M_49E_50I_52G_53R_54C_55F_67L_, Q9UKT9 (peptide)
# chain: FMCEICGRCFTQKGNLLRHIKL
# B4: 46F_47T_49D_50Q_52G_53A_54F_55F_67L_, Q9UKT9 (peptide)
# chain: FTCDQCGAFFTQKGNLLRHIKL
# B5: 46F_47Q_49N_50I_52G_53A_54E_55F_67L_, Q9UKT9 (peptide)
# chain: FQCNICGAEFTQKGNLLRHIKL
# B6: 46F_47N_49N_50I_52G_53A_54E_55F_67L_, Q9UKT9 (peptide)
# chain: FNCNICGAEFTQKGNLLRHIKL
# B7: 46F_47S_49P_50I_52G_53A_54E_55F_67L_, Q9UKT9 (peptide)
# chain: FSCPICGAEFTQKGNLLRHIKL
# B8: 46F_47V_49P_50I_52G_53A_54E_55F_67L_, Q9UKT9 (peptide)
# chain: FVCPICGAEFTQKGNLLRHIKL
# B9: 46F_47Y_49N_50I_52G_53A_54E_55F_67L_, Q9UKT9 (peptide)
# chain: FYCNICGAEFTQKGNLLRHIKL
# B10: 46F_47Q_49P_50I_52G_53A_54E_55F_67L_, Q9UKT9 (peptide)
# chain: FQCPICGAEFTQKGNLLRHIKL
# B11: 46F_47T_49P_50Q_52G_53A_54W_55F_67L_, Q9UKT9 (peptide)
# chain: FTCPQCGAWFTQKGNLLRHIKL
# B12: 46F_47H_49P_50I_52G_53H_54T_55F_67L_, Q9UKT9 (peptide)
# chain: FHCPICGHTFTQKGNLLRHIKL
# B13: 46F_47Q_49N_50Q_52G_53H_54K_55F_67L_, Q9UKT9 (peptide)
# chain: FQCNQCGHKFTQKGNLLRHIKL
# B14: 46F_47I_49E_50I_52G_53R_54S_55F_67L_, Q9UKT9 (peptide)
# chain: FICEICGRSFTQKGNLLRHIKL
# B15: 46F_47Y_49E_50I_52G_53R_54Y_55F_67L_, Q9UKT9 (peptide)
# chain: FYCEICGRYFTQKGNLLRHIKL
# B16: 46F_47Y_49N_50I_52G_53A_54C_55F_67L_, Q9UKT9 (peptide)
# chain: FYCNICGACFTQKGNLLRHIKL
# B17: 46F_47Q_49N_50I_52G_53A_54C_55F_67L_, Q9UKT9 (peptide)
# chain: FQCNICGACFTQKGNLLRHIKL
# B18: 46F_47S_49N_50I_52G_53A_54C_55F_67L_, Q9UKT9 (peptide)
# chain: FSCNICGACFTQKGNLLRHIKL
# B19: 46F_47K_49N_50I_52G_53A_54C_55F_67L_, Q9UKT9 (peptide)
# chain: FKCNICGACFTQKGNLLRHIKL
# B20: 46F_47W_49N_50I_52G_53A_54C_55F_67L_, Q9UKT9 (peptide)
# chain: FWCNICGACFTQKGNLLRHIKL
# B21: 46F_47R_49N_50I_52G_53A_54C_55F_67L_, Q9UKT9 (peptide)
# chain: FRCNICGACFTQKGNLLRHIKL
# Molecular target: T1, CRBN, Q96SW2
# T1 chain: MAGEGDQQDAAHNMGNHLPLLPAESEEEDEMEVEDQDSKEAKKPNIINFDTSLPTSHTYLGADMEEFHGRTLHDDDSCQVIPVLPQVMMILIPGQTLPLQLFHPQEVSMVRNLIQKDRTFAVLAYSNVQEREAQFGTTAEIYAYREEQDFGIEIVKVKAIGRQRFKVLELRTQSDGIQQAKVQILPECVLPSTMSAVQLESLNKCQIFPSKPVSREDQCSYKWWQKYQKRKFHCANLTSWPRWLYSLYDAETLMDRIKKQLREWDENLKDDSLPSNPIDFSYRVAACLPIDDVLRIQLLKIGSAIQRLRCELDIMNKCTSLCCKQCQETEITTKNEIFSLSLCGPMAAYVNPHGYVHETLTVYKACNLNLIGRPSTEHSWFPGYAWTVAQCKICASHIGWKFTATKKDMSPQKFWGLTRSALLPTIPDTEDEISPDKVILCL
# Assay: log2 fold change of degron read counts, EGFP-low vs EGFP+ sorted cells (limma voom), compound-induced degradation; higher = more compound-induced degradation of the degron-EGFP fusion; degrons are variants of IKZF1/3 zinc finger 2; compound dose not given here
# Conditions: Jurkat, 18 h
# [1] = compound: compound 19 (5-tert-butyl-thalidomide)
# [2] = compound: compound 22 (5-morpholino-thalidomide)
# [3] = compound: compound 33 (diphenyl IMiD analogue)
# 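Note: pooled lentiviral library of zinc finger degron-EGFP fusions in mCherry-positive Jurkat cells, FACS-sorted after compound exposure, with degron abundance counted by next-generation sequencing.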
Sequence,log2 fold change of degron read counts [1],log2 fold change of degron read counts [2],log2 fold change of degron read counts [3],log2 fold change of degron read counts (compound: thalidomide)
B1,0.276,0.993,2.35,2.28
B2,-2,-2.92,-1.43,-3.07
B3,-2.91,-2.9,-1.29,-1.79
B4,-2.38,-2.78,-2.11,-2.23
B5,-1.13,0.376,1.25,3.24
B6,-0.383,-1.22,-0.688,-0.836
B7,1.92,1.11,1.41,1.11
B8,0.162,2.31,1.62,2.6
B9,1.9,1.64,0.908,-1.03
B10,1.17,1.71,2.51,3.61
B11,-1.97,-1.41,0.47,-0.222
B12,-2.42,-2.36,-1.31,-1.65
B13,-3.13,-3.72,-2.89,-2.56
B14,-2.87,-2.13,-1.31,-0.772
B15,1.09,0.388,-0.525,-1.2
B16,2.86,3.15,1.94,0.278
B17,-0.735,1.82,1.65,3.38
B18,0.632,1.69,2.11,1.06
B19,-1.31,-2.26,-2.53,-1.43
B20,2.95,3.36,1.98,0.445
B21,-1.25,-0.613,0.532,0.406
